KKLEB tox: cytotoxicity in KKLEB CF airway cells, primary screen, cytotoxicity control for CF NF-kB inhibitor project, cell-based, uHTS, fluorescence assay plates | AID 602141, 2011 | hit rate 0.36% among 360,000 | activity change (cytotoxicity), % at 5 µM | KKLEB CF airway cells viability, ATPlite luminescence, overnight; active compounds read low; cells stimulated with P. aeruginosa culture filtrate;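 active = corrected activity change at or below -50% at 5 µM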
MITF TRPM1 inh: inhibitors of MITF-dependent TRPM1 promoter reporter, primary screen, cell-based, SK-MEL-5, single point, luciferase; AID 488899, 2010; inhibition, % at 12.5 µM; SK-MEL-5 TRPM1 promoter luciferase, 24 h; hit rate 0.83% among 330,000;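 active = mean inhibition across replicates of 60% or more, whatever share of single replicates reaches that level; inconclusive = some that reach 60%, reason not given; inactive = mean inhibition across replicates below 60%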
CF NFkB inh: inhibitors of PAF-induced NF-kB signaling, primary screen, cell-based, GFP fluorescence, uHTS | KKLEB NF-kB-GFP reporter, GFP fluorescence overnight | hit rate 0.86% among 360,000 | inhibition, % at 5 µM;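 active = at least 50% inhibition at 5 µM, scaled per plate between neutral and stimulator controls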;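 also: PAF is a Pseudomonas aeruginosa culture filtrate used as stimulus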
Peg3 prom inh: Peg3 promoter-driven luciferase inhibitors, primary screen, cell-based, HeLa, luciferase luminescence | HeLa PEG-Prom luciferase reporter, overnight | inhibition, % at 20 µM | hit rate 1.7% among 360,000 | AID 588405, 2011;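 active = inhibition of at least 50% at 20 µM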
HIF-2a block: HIF-2a reporter inhibitors, primary screen, luminescence, 786-0 RCC cells; 786-0 RCC cells HIF-2a reporter, luciferase luminescence, overnight; inhibition, % at 18.8 µM; hit rate 0.72% among 360,000;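 active = inhibition of the luminescence signal of 40% or more relative to plate controls, in a single-dose primary screen at 18.75 µM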
LMP1 NFkB inh: EBV LMP1-driven NF-kappaB luciferase reporter inhibitors, primary screen, cell-based, luminescence, single point; inhibition, % at 12.5 µM; AID 504558, 2011; hit rate 0.69% among 350,000; LMP1-induced NF-kappaB luciferase reporter cells; in the data active = inhibition above about 41%; inconclusive = no clear call, values can overlap the other calls
Mdm2-MdmX confirm: retested Mdm2-MdmX interaction blockers, confirmation, cell-based, luminescence, single concentration, set 2. AID 504601, 2011. inhibition, % at 8 µM. hit rate 99% among 740. SaOS-2 split-luciferase Mdm2/MdmX complementation. shares compounds with HIF-2a block;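 active = mean inhibition of the luminescence signal across two replicates at or above 26 percent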
Target sequence (O15151 whole entry, looked up): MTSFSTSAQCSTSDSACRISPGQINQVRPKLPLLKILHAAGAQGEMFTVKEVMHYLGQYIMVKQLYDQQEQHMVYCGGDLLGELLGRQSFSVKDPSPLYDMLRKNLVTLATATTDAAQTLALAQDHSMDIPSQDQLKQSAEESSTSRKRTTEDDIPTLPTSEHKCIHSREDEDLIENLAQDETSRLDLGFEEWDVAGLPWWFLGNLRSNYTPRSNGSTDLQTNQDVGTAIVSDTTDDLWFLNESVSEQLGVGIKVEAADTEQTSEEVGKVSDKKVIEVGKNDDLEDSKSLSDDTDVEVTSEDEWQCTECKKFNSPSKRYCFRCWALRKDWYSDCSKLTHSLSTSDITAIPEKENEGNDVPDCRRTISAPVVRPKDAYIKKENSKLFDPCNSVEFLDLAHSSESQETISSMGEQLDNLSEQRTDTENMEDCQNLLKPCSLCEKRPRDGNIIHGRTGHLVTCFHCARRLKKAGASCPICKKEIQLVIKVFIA
Target sequence (Q00987 whole entry, looked up): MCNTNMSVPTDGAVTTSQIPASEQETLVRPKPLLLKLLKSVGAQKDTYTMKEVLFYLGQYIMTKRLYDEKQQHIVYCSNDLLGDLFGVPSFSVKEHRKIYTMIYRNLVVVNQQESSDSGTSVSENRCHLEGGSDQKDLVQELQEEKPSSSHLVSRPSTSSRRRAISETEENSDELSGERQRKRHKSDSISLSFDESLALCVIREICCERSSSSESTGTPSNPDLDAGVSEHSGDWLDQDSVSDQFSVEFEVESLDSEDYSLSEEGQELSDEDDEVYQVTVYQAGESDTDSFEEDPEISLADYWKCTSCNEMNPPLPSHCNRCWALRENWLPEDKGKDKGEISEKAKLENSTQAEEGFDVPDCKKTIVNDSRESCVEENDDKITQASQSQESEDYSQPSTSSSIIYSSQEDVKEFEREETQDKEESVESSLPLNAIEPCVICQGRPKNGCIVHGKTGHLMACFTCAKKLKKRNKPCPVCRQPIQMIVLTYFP
HIF-2a inh conf: HIF-2a reporter inhibitor retest, confirmation, luminescence, 786-0 RCC cells; inhibition, % at 18.8 µM; shares compounds with HIF-2a block; AID 651580, 2012; HIF-2a luciferase reporter luminescence, overnight; hit rate 56% among 1,800;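 active = mean inhibition across four replicates of at least 40 percent at the single tested concentration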
HIF-1a counter: HIF-1a luciferase reporter signal reduction – MiaPaCa-2 cells, single concentration, counter-screen for HIF-2a inhibitor project, confirmation | AID 651589, 2012 | shares compounds with HIF-2a block | hit rate 72% among 1,800 | inhibition, % at 18.8 µM | MiaPaCa-2 HIF-1a luciferase reporter, desferoxamine, overnight;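 active = mean inhibition of the reporter signal across four replicates at the single tested dose of 50% or more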
A number is an active result; i = inactive; ? = inconclusive; nt = no result shown. Only some compounds are listed: those with a hit (about 3% of all), similar ones and a draw of the others.

SMILES | KKLEB tox | MITF TRPM1 inh | CF NFkB inh | Peg3 prom inh | HIF-2a block | LMP1 NFkB inh | HIF-2a inh conf | HIF-1a counter | others
COc1cc(C2c3c(-c4cc(Cl)c(C)cc4O)n[nH]c3C(=O)N2Cc2cccnc2)ccc1O (configuration not stated) | i | i | i | i | 43.3 | i | i | 60.5
CCn1c2ccccc2c2cc([N+](=O)[O-])ccc21 | i | i | i | i | i | i | nt | nt
O=S(=O)(/C=C/C=C/S(=O)(=O)c1ccccc1)c1ccccc1 | i | 110.7 | 92.3 | 100.0 | 95.2 | i | 96.0 | 104.9
O=C(Nc1ccc(NC(=S)NC(=O)c2ccco2)cc1)c1ccc(Br)cc1 | i | nt | i | i | 57.0 | i | 63.9 | i
O=C(O)COc1ccc(-c2nccc(-c3ccccn3)n2)cc1 | i | i | i | i | 86.8 | i | 89.6 | 59.5
Cc1oc(-c2ccccc2Cl)nc1CSCC(=O)O | i | i | i | i | i | i | nt | nt
Cc1cc(S(=O)(=O)c2ccc([N+](=O)[O-])cn2)ccc1Br | -73.1 | 90.0 | 91.0 | 107.3 | 93.2 | 74.0 | i | 88.7
O=Cc1ccc(-c2cccs2)s1 | i | i | i | i | 43.7 | 75.9 | 52.2 | i
Cc1ccccc1NC1=C/C(=N\S(=O)(=O)c2cccs2)c2ccccc2C1=O | -93 | 87 | 94 | 102 | 93 | 91 | nt | nt | Mdm2-MdmX confirm=103
Nc1ncnc2c(C3OC(CO)C(O)C3O)c[nH]c12 (configuration not stated) | -53 | nt | 83 | 96 | 50 | 92 | i | 106
CCC(=O)N1CCN(c2ccc(NC(=O)c3ccc([N+](=O)[O-])o3)cc2)CC1 | i | 80 | 56 | 106 | 61 | i | i | 74
Cc1oc(-c2cccc(Cl)c2)nc1CSCC(=O)O | i | i | i | i | 43 | i | i | i
COCCNc1nc(Nc2ccc(C(=O)OC)cc2)c2sccc2n1 | i | nt | i | i | i | nt | nt | nt
O=C(CNC(=O)c1cccc(Br)c1)N/N=C/c1cccs1 | i | i | i | i | i | i | nt | nt
COc1ccc(C(C(=O)NC2CCCCC2)N(C(=O)CCl)c2ccc(C)cc2)cc1 (configuration not stated) | -93.1 | 82.2 | 90.9 | 69.0 | i | 46.6 | nt | nt | Mdm2-MdmX confirm=102.2
CC(C)N1CCC(C)(C(=O)Nc2ccc(Cl)c(Cl)c2)C1 (configuration not stated) | i | nt | i | i | i | nt | nt | nt
CN(C)CCn1c2ccccc2c2nc3ccc([N+](=O)[O-])cc3cc21 | i | nt | i | i | i | nt | nt | nt | Mdm2-MdmX confirm=102.5
Cc1ccc(NC(=O)C2=C(c3ccccc3)S(=O)(=O)CCS2(=O)=O)cc1 | -72 | 95 | 96 | 109 | 81 | 93 | 81 | 102 | Mdm2-MdmX confirm=103
Cc1ccc(CN2CCN(CCCn3cnc4c(OCc5ccccc5)ncnc43)CC2)cc1 | i | i | i | i | i | i | nt | nt

Compound activity from PubChem.
